Drawing on PubChem BioAssay (EPA / NIEHS), this text covers outcome and AC50 for two molecules.

Activity calls are given as the source filed them. How the source made its calls: active means hit-call score of the fitted dose curve at least 0.9, where 1 is the maximum; inactive means score below 0.9.

The term AC50 denotes the concentration giving half of the maximal activity seen.

Common to all, as to conditions: mRNA level, 48 h; actives raise or lower the signal
Read-out in assay [1]: Tumor necrosis factor receptor superfamily member 6 (Homo sapiens) (UniProt P25445)
Put plainly: LTEA_HepaRG_FAS: Life Technologies and Expression Analysis (LTEA) Assay for Fas cell surface death receptor (FAS) using HepaRG (AID 2283447). In a few lines:
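FAS transcript level was measured by TaqMan qRT-PCR against three housekeeping genes after 48 h chemical exposure. Cells were HepaRG, 0.5% DMSO vehicle, with a top concentration of 100 uM and half-log dilutions over eight points, in duplicate.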

Read-out in assay [2]: flavin-containing dimethylaniline monooxygenases 3 (FMO3), FMO3 (gene 2328)
Put plainly: LTEA_HepaRG_FMO3: Life Technologies and Expression Analysis (LTEA) Assay for flavin-containing dimethylaniline monooxygenases 3 (FMO3) using HepaRG (AID 2283453). In a few lines: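 Eight-point concentration-response in serum-free HepaRG cultures (top 100 uM, 0.5% DMSO, 48 h). Read-out: FMO3 mRNA level normalized to three endogenous control genes, fitted bidirectionally versus vehicle.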

Read-out in assay [3]: Cytochrome P450 (CYP1A1), CYP1A1 (gene 1543)
Put plainly: LTEA_HepaRG_CYP1A1: Life Technologies and Expression Analysis (LTEA) Assay for Cytochrome P450 (CYP1A1) using HepaRG (AID 2283454). The gist of the method: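 Differentiated human HepaRG cells, after 48 h plating, exposed in duplicate for 48 h in serum-free induction medium to 8 half-log concentrations up to 100 uM in 0.5% DMSO. CYP1A1 mRNA by qRT-PCR, normalized to ACTB/GAPDH/POLR2A; bidirectional fit versus DMSO.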

Read-out in assay [4]: CFLAR gene, CFLAR (gene 8837)
Put plainly: LTEA_HepaRG_CFLAR: Life Technologies and Expression Analysis (LTEA) Assay for CFLAR gene using HepaRG (AID 2283455). The gist of the method: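 Transcript level by qRT-PCR (normalized to ACTB, GAPDH and POLR2A) after 48 h chemical exposure of HepaRG cells, top concentration 100 uM with half-log steps, 0.5% DMSO vehicle, duplicates; fitted bidirectionally against DMSO baseline.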

Read-out in assay [5]: Forkhead box O1 (FOXO1), FOXO1 (gene 2308)
Put plainly: LTEA_HepaRG_FOXO1: Life Technologies and Expression Analysis (LTEA) Assay for Forkhead box O1 (FOXO1) using HepaRG (AID 2283456). The gist of the method:
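FOXO1 transcript quantified by qRT-PCR after 48 h chemical exposure (top 100 uM, half-log steps, 0.5% DMSO) of HepaRG cells, housekeeping-normalized (ACTB/GAPDH/POLR2A). Changes fitted in both directions relative to vehicle.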

Read-out in assay [6]: growth arrest and DNA damage 45 (GADD45A), GADD45A (gene 1647)
Put plainly: LTEA_HepaRG_GADD45A: Life Technologies and Expression Analysis (LTEA) Assay for growth arrest and DNA damage 45 (GADD45A) using HepaRG (AID 2283458). The gist of the method: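 HepaRG, 48 h exposure, 8 conc. (top 100 uM, half-log steps), 0.5% DMSO vehicle, duplicates. Read-out: qRT-PCR mRNA level, housekeeping-normalized (ACTB/GAPDH/POLR2A). Curves fit bidirectionally vs DMSO baseline.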

Read-out in assay [7]: Forkhead box O3 (FOXO3), FOXO3 (gene 2309)
Put plainly: LTEA_HepaRG_FOXO3: Life Technologies and Expression Analysis (LTEA) Assay for Forkhead box O3 (FOXO3) using HepaRG (AID 2283459). The gist of the method: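 FOXO3 transcript measured by qRT-PCR (normalized to ACTB, GAPDH, POLR2A) after 48 h exposure of HepaRG cells in serum-free induction medium. Duplicates, eight half-log concentrations up to 100 uM, 0.5% DMSO; gain or loss fitted against DMSO.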

Read-out in assay [8]: ABC Transporter (ABCB1), ABCB1 (gene 5243)
Put plainly: LTEA_HepaRG_ABCB1: Life Technologies and Expression Analysis (LTEA) Assay for ABC Transporter (ABCB1) using HepaRG (AID 2283460). In a few lines:
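ABCB1 transcript level measured by TaqMan qRT-PCR against three housekeeping genes after 48 h chemical exposure of differentiated HepaRG cells. Top concentration 100 uM, half-log steps, eight points, 0.5% DMSO vehicle; bidirectional fit relative to DMSO.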

Read-out in assay [9]: growth arrest and DNA damage 45 (GADD45B), GADD45B (gene 4616)
Put plainly: LTEA_HepaRG_GADD45B: Life Technologies and Expression Analysis (LTEA) Assay for growth arrest and DNA damage 45 (GADD45B) using HepaRG (AID 2283461). In a few lines: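 Differentiated human HepaRG cells in serum-free induction medium exposed 48 h in duplicate to eight concentrations, top 100 uM, half-log steps, 0.5% DMSO. GADD45B mRNA by TaqMan qRT-PCR, normalized to ACTB, GAPDH, POLR2A; bidirectional fit versus DMSO.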

Read-out in assay [10]: ABC Transporter (ABCC3), ABCC3 (gene 8714)
Put plainly: LTEA_HepaRG_ABCC3: Life Technologies and Expression Analysis (LTEA) Assay for ABC Transporter (ABCC3) using HepaRG (AID 2283462). The gist of the method: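 Differentiated human HepaRG cells exposed 48 h in serum-free induction medium, 0.5% DMSO vehicle, 8-point half-log series to 100 uM in duplicate. ABCC3 mRNA by qRT-PCR, normalised to ACTB, GAPDH, POLR2A; bidirectional fit vs DMSO.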

Read-out in assay [11]: ABC Transporter (ABCB11), ABCB11 (gene 8647)
Put plainly: LTEA_HepaRG_ABCB11: Life Technologies and Expression Analysis (LTEA) Assay for ABC Transporter (ABCB11) using HepaRG (AID 2283463). In a few lines: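 ABCB11 transcript levels quantified by TaqMan qRT-PCR against three housekeeping genes after 48 h chemical exposure of HepaRG cultures. Concentrations up to 100 uM in half-log steps, 0.5% DMSO vehicle; both induction and suppression scored.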

Read-out in assay [12]: ABC Transporter (ABCC2), ABCC2 (gene 1244)
Put plainly: LTEA_HepaRG_ABCC2: Life Technologies and Expression Analysis (LTEA) Assay for ABC Transporter (ABCC2) using HepaRG (AID 2283464). In a few lines: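 Differentiated HepaRG cells in serum-free induction medium exposed 48 h to eight half-log concentrations up to 100 uM, 0.5% DMSO, in duplicate. ABCC2 mRNA measured by qRT-PCR (TaqMan, Fluidigm), normalized to ACTB, GAPDH and POLR2A. Fitted in both directions against DMSO.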

Read-out in assay [13]: Broad substrate specificity ATP-binding cassette transporter ABCG2 (Homo sapiens) (UniProt Q9UNQ0)
Put plainly: LTEA_HepaRG_ABCG2: Life Technologies and Expression Analysis (LTEA) Assay for ABC Transporter (ABCG2) using HepaRG (AID 2283465). The gist of the method:
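ABCG2 transcript was quantified by TaqMan qRT-PCR against three housekeeping genes in HepaRG cells. Cells were treated in duplicate for 48 h across an 8-point half-log series up to 100 uM, with 0.5% DMSO vehicle. Gain or loss versus DMSO was fit.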

Read-out in assay [14]: ATP-citrate lyase (ACLY), ACLY (gene 47)
Put plainly: LTEA_HepaRG_ACLY: Life Technologies and Expression Analysis (LTEA) Assay for ATP-citrate lyase (ACLY) using HepaRG (AID 2283466). In a few lines:
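ACLY mRNA quantified by qRT-PCR on Fluidigm arrays against three housekeeping genes, after 48 h chemical treatment of HepaRG cells (top concentration 100 uM, half-log steps, 0.5% DMSO vehicle). Up- or down-regulation fitted relative to DMSO.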

Read-out in assay [15]: Peroxisomal acyl-coenzyme A oxidase 1 (ACOX1) gene, ACOX1 (gene 51)
Put plainly: LTEA_HepaRG_ACOX1: Life Technologies and Expression Analysis (LTEA) Assay for Peroxisomal acyl-coenzyme A oxidase 1 (ACOX1) gene using HepaRG (AID 2283467). In a few lines:
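ACOX1 transcript levels were quantified by TaqMan qRT-PCR against three housekeeping genes after 48 h chemical exposure of differentiated human HepaRG cells. Exposure used eight half-log steps topping at 100 uM, 0.5% DMSO vehicle, in duplicate. Bidirectional curve fits were made relative to DMSO.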

Read-out in assay [16]: Alkaline Phosphatase, Placental (ALPP) gene, ALPP (gene 250)
Put plainly: LTEA_HepaRG_ALPP: Life Technologies and Expression Analysis (LTEA) Assay for Alkaline Phosphatase, Placental (ALPP) gene using HepaRG (AID 2283468). The gist of the method: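 HepaRG cells plated 48 h, then exposed in duplicate for 48 h in serum-free induction medium to 8-point half-log series from 100 uM in 0.5% DMSO. ALPP mRNA by TaqMan qRT-PCR, normalized to ACTB/GAPDH/POLR2A; bidirectional fit versus DMSO.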

Read-out in assay [17]: Bcl-2 (BAD) gene, BAD (gene 572)
Put plainly: LTEA_HepaRG_BAD: Life Technologies and Expression Analysis (LTEA) Assay for Bcl-2 (BAD) gene using HepaRG (AID 2283469). In a few lines:
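Read-out: qRT-PCR of BAD mRNA, normalized to three housekeeping genes. Human HepaRG cultures got 48 h chemical exposure in 0.5% DMSO, duplicate eight-point half-log series topping at 100 uM. Gain or loss of signal fitted versus DMSO vehicle.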

Read-out in assay [18]: Bcl-2 (BAX) gene, BAX (gene 581)
Put plainly: LTEA_HepaRG_BAX: Life Technologies and Expression Analysis (LTEA) Assay for Bcl-2 (BAX) gene using HepaRG (AID 2283470). In a few lines:
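qRT-PCR read-out of BAX mRNA, normalized to three housekeeping genes, after 48 h chemical exposure of human HepaRG cells in serum-free induction medium; eight-point half-log series, top 100 uM, 0.5% DMSO vehicle; bidirectional fit versus DMSO.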

Read-out in assay [19]: Cyclin D2 (CCND2), CCND2 (gene 894)
Put plainly: LTEA_HepaRG_CCND2: Life Technologies and Expression Analysis (LTEA) Assay for Cyclin D2 (CCND2) using HepaRG (AID 2283449). The gist of the method:
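CCND2 transcript levels, quantified by qRT-PCR and normalised to three housekeeping genes, were fitted bidirectionally against 0.5% DMSO. HepaRG cultures were dosed 48 h in duplicate with an 8-point half-log series up to 100 uM.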

Broad substrate specificity ATP-binding cassette transporter ABCG2 (Homo sapiens), sequence (Q9UNQ0 whole entry, looked up): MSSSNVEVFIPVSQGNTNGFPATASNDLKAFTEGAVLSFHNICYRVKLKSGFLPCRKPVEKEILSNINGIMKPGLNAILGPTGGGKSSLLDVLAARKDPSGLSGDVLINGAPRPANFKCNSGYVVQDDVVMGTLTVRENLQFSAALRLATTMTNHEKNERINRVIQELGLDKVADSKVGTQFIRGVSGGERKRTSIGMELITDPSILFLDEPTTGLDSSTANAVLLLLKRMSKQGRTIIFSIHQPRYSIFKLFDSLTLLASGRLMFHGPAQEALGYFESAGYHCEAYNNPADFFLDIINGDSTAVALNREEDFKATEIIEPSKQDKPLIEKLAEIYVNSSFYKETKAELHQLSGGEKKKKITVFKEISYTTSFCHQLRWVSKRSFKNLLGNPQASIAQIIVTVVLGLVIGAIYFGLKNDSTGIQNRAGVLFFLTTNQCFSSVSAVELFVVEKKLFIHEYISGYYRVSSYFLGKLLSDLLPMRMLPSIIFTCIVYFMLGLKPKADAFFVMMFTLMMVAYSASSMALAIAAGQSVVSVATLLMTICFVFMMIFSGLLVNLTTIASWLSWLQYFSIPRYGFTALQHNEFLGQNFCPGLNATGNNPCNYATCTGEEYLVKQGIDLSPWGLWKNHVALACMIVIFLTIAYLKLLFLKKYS

As for `NC(=O)O`, the call in assay [1], in [2], in [3], in assay [4], in assay [5] and in assay [6] was inactive. The molecule was called inactive in assay [7], in assay [8], in assay [9], in [10], in assay [11] and in assay [12]. In addition, the call in assay [13], in [14], in [15], in assay [16], in assay [17] and in assay [18] was inactive.
Consider `C=C(C)C(=O)[O][Sn]([CH2]CCC)([CH2]CCC)[CH2]CCC`, for which the molecule was called inactive in assay [19], in assay [7], in assay [9], in assay [14], in assay [15] and in [17]. Moreover, the AC50 in [2] was 74900 nM (active); in assay [3], 2870 nM (active); in assay [4], 4030 nM (active); in assay [5] it was 1980 nM (active); in assay [6] it was 314 nM (active); in [8], 3080 nM (active). The AC50 was 3060 nM (active) in assay [10]; 2020 nM (active) in assay [11]; 3350 nM (active) in assay [12]; 917 nM (active) in assay [13]; 1580 nM (active) in [16]; 92100 nM (active) in [18].
